This is a sample that favours compounds with a hit; in the whole collection about 4.5% have one here.
FXN GAA850 act = frataxin GAA850 promoter activation. HEK293 lucGAA850 FXN promoter luciferase reporter, 24 h; percent of 10 µM SAHA response. activation, % at 6 µM. actives 0.56% (n = 360,000);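 active means activation above the average of all compounds screened plus 3 SD, cutoff fixed separately per campaign, cut at about 7.5% in these data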
DAX1 inh-1 = NR0B1 (DAX1) inhibition. P51843. HEK293 Gal4-DAX1 luciferase reporter, luminescence. inhibition, % at 6.75 µM. actives 0.99% (n = 340,000);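 active means inhibition above the mean over all tested compounds plus 3 SD, cut at about 4.2% in these data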;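 further: inhibition shows as a rise in luminescence from relieved DAX1 repression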
Target sequence (P51843 207-470 limits assumed): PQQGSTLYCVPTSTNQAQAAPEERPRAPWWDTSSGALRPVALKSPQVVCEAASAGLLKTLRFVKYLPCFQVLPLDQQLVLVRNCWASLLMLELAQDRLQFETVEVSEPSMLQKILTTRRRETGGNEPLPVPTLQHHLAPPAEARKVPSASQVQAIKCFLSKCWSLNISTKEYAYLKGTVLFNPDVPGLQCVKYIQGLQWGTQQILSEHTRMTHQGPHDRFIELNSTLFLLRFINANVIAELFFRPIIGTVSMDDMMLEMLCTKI
hgDAF12 agonist = hgDAF-12 agonism, primary luciferase screen; AID 687014; activation, % at 6.8 µM; HEK293 GAL4-hgDAF12 UAS-luciferase reporter, agonist luminescence; normalized to butyrate control; actives 1.8% (n = 370,000);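 active means activation above a cutoff set at the mean of all screened compounds plus 3 SD, cut at about 10% in these data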
ssDAF12 agonist = S. stercoralis DAF-12 activation, primary screen. HEK293 ssDAF-12/GRIP1 lit1-tk-luc reporter, luminescence; % of 3 µM dafachronic acid response. actives 1% (n = 370,000). activation, % at 6.8 µM. AID 652126;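 active means activation above the mean over all tested compounds plus 3 SD, cut at about 0.9% in these data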
hcDAF-12 act = activators of H. contortus DAF-12 nuclear receptor; HEK293 hcDAF-12 lit1-tk-luc reporter, luminescence; 0% DMSO, 100% Δ7-dafachronic acid; activation, % at 6.8 µM; actives 1.4% (n = 370,000); AID 652067;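 active means activation above the mean of all tested compounds plus 3 SD, cut at about 5.5% in these data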
DAX1 inh-2 = blocks DAX1 repression of SF-1 activated StAR promoter; HEK293T StAR-luciferase reporter, SF-1/DAX-1 repression relief; inhibition, % at 6.8 µM; actives 1.1% (n = 370,000); AID 652010;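 active means inhibition above the mean over all tested compounds plus 3 SD, cut at about 3.6% in these data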;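 further: higher inhibition means more luminescence from relief of DAX-1 repression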
LXR ag = counter-screen for hcDAF-12 agonists: agonists of human LXR-beta; activation, % at 6.8 µM; AID 743027; HEK293 Gal4-LXR tk-luc reporter, luminescence, 24 h; normalized: DMSO 0%, positive control 100%; shares compounds with hcDAF-12 act; 3,400 tested, under 10 active;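 active means mean percent activation of the reporter above a cutoff set as the average over tested compounds plus their standard deviation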
hcDAF12 ag = hcDAF-12 agonism, confirmation assay. shares compounds with hcDAF-12 act. HEK293 hcDAF-12 lit1-tk-luc reporter, luminescence; % of Δ7-dafachronic acid response. activation, % at 6.8 µM. actives 61% (n = 3,400);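 active means mean activation across triplicate tests above the threshold derived from the earlier primary screen, cut at about 5.5% in these data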
hgDAF12 conf = confirmation of H. glycines DAF-12 agonists | AID 743050 | HEK293 GAL4-hgDAF12 luciferase reporter, agonist mode; percent of butyrate response | shares compounds with hgDAF12 agonist | activation, % at 6.8 µM | actives 80% (n = 3,300);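 active means mean activation over triplicate wells above the hit cutoff derived from the earlier primary screen, cut at about 11% in these data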
LXR ag 2 = LXR-beta agonism as DAF-12 counter-screen; 3,300 tested, under 10 active; activation, % at 6.8 µM; HEK293 Gal4-LXR luciferase reporter, 24 h; shares compounds with hgDAF12 agonist;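 active means mean activation of the triplicate above a set limit carried over from the primary screen, none filed active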
Large screens that a line does not name were inactive (follow-up assays come after a bar, where shown).

CC(COc1ccccc1)CN1CCC(C(O)(c2ccccc2)c2ccccc2)CC1 (configuration not stated)	none (no result: FXN GAA850 act, DAX1 inh-1)
Cc1cc(C)c[n+](C2=C([O-])c3ccccc3C(=O)/C2=N\S(=O)(=O)c2cccs2)c1	none
O=C(NCCN1CCC(Cc2ccccc2)CC1)C1CCCN(S(=O)(=O)c2ccc([N+](=O)[O-])cc2)C1 (configuration not stated)	none (no result: FXN GAA850 act, DAX1 inh-1)
Cc1ccc(-c2nc3ccccc3[nH]2)s1	hgDAF12 agonist 20, ssDAF12 agonist 1.9, hcDAF-12 act 7.9, DAX1 inh-2 3.8 | LXR ag inactive | hcDAF12 ag 8.2 | hgDAF12 conf 19 | LXR ag 2 inactive
CC(=O)Nc1cc(F)c2c(c1F)Cc1cc(F)ccc1-2	hgDAF12 agonist 16.4 | hgDAF12 conf 11.8 | LXR ag 2 inactive
Cc1ccc(N/C=C(/C#N)c2ccsc2)cc1C	hgDAF12 agonist 15, ssDAF12 agonist 1.5, hcDAF-12 act 7.2 | LXR ag inactive | hcDAF12 ag 8.1 | hgDAF12 conf 22 | LXR ag 2 inactive
COc1ccc2nc(NC(=O)c3c(C)noc3C)sc2c1	none
Cc1ccc(-c2cc(-c3cccs3)[nH]n2)c(O)c1	hgDAF12 agonist 19, ssDAF12 agonist 2.3, hcDAF-12 act 19, DAX1 inh-2 4.3 | LXR ag inactive | hcDAF12 ag 13 | hgDAF12 conf 21 | LXR ag 2 inactive
O=C(/C=C/Nc1ccccc1)c1ccc(Cl)cc1Cl	hgDAF12 agonist 15, ssDAF12 agonist 1.1, hcDAF-12 act 8.0 | LXR ag inactive | hcDAF12 ag inactive | hgDAF12 conf 26 | LXR ag 2 inactive
COC(=O)c1sccc1N/N=C/c1cccc(OC)c1O	hgDAF12 agonist 19, ssDAF12 agonist 1.3, hcDAF-12 act 12 | LXR ag inactive | hcDAF12 ag 9.0 | hgDAF12 conf 25 | LXR ag 2 inactive
Cc1cccc(-c2cccc3c4c([nH]c23)[C@@H]2C[C@H](N(C)C(=O)c3ccco3)[C@H]([C@H](C)O)CN2CC4)c1	none (no result: FXN GAA850 act, DAX1 inh-1)
CSc1ccccc1-c1nnc(-c2ccc(C)cc2)o1	hgDAF12 agonist 14.5, ssDAF12 agonist 1.7, hcDAF-12 act 10.3 | LXR ag inactive | hcDAF12 ag 8.8 | hgDAF12 conf 15.0 | LXR ag 2 inactive
CC1=NN(c2ccccc2)C(=O)C1N=Nc1cccc(O)c1 (configuration not stated)	hgDAF12 agonist 14, ssDAF12 agonist 1.6, hcDAF-12 act 18 | LXR ag inactive | hcDAF12 ag 13 | hgDAF12 conf 19 | LXR ag 2 inactive
CCc1ccc(-c2cc(C(=O)O)c3ccccc3n2)s1	hgDAF12 agonist 17, ssDAF12 agonist 1.1, hcDAF-12 act 11 | LXR ag inactive | hcDAF12 ag 9.1 | hgDAF12 conf 14 | LXR ag 2 inactive
COc1cc(NC(=O)C/C(C)=N/NC(=O)c2cccs2)c(OC)cc1Cl	hgDAF12 agonist 14.9, hcDAF-12 act 7.9, DAX1 inh-2 4.0 | LXR ag inactive | hcDAF12 ag inactive | hgDAF12 conf inactive | LXR ag 2 inactive
O=C(Nc1cccc(Cl)c1)c1cnn2cccnc12	hgDAF12 agonist 17, hcDAF-12 act 7.7 | LXR ag inactive | hcDAF12 ag 7.5 | hgDAF12 conf 14 | LXR ag 2 inactive
CCCCc1ccc(Nc2ncnc3nc[nH]c23)cc1	hgDAF12 agonist 13 | hgDAF12 conf inactive | LXR ag 2 inactive
Clc1ccc2nc3c4ccccc4cnn3c2c1	hgDAF12 agonist 19.2, ssDAF12 agonist 1.1, hcDAF-12 act 18.4 | LXR ag inactive | hcDAF12 ag 17.0 | hgDAF12 conf 21.9 | LXR ag 2 inactive
NS(=O)(=O)c1ccc(NC(=O)COC(=O)CC2Sc3ccccc3NC2=O)cc1 (configuration not stated)	none
CC(C)CN1C(=O)[C@@]2(CC(=O)N(C)C2c2ccccc2)c2cc(-n3cc(C(C)(C)O)nn3)ccc21 (some centres not stated)	none (no result: FXN GAA850 act, DAX1 inh-1)
O=S(=O)(CC1NCc2ccccc21)NCc1ccc(F)cc1 (configuration not stated)	none (no result: FXN GAA850 act, DAX1 inh-1)
C/C(=N\NC(=O)c1ccn(C)n1)c1cccc(NC(=O)c2ccc(C)s2)c1	hgDAF12 agonist 14 | hgDAF12 conf inactive | LXR ag 2 inactive
CC(=O)Cn1nnc(-c2ccc(C(F)(F)F)cc2)n1	none
Cc1ccc(-c2nc3cc(N)ccc3o2)cc1Br	hgDAF12 agonist 15, hcDAF-12 act 6.7 | LXR ag inactive | hcDAF12 ag 8.0 | hgDAF12 conf 19 | LXR ag 2 inactive
O=C(O)C(=O)/C(=C\c1ccccc1)c1ccc2ccccc2n1	hgDAF12 agonist 17, ssDAF12 agonist 3.3, hcDAF-12 act 19, DAX1 inh-2 4.5 | LXR ag inactive | hcDAF12 ag 16 | hgDAF12 conf 22 | LXR ag 2 inactive
COc1ccc(C=NNC(=O)c2cc(C)oc2C)cc1O	hgDAF12 agonist 13 | hgDAF12 conf 14 | LXR ag 2 inactive
O=C(N/N=C/c1cccc(O)c1)c1ccccc1O	hgDAF12 agonist 16 | hgDAF12 conf inactive | LXR ag 2 inactive
O=C(CSc1nnc(SCc2cccc3ccccc23)s1)Nc1ccc(Oc2ccccc2)cc1	none (no result: FXN GAA850 act, DAX1 inh-1)
CCN(CC)S(=O)(=O)c1ccc(C(=O)OCC(=O)Nc2ccc(-c3nc4ccc(C)cc4s3)cc2)cc1	hgDAF12 agonist 14.3, hcDAF-12 act 7.6, DAX1 inh-2 4.0 | LXR ag inactive | hcDAF12 ag 8.9 | hgDAF12 conf 22.6 | LXR ag 2 inactive
Cc1ccc(CC2S/C(=N/N=C/c3ccco3)NC2=O)cc1 (configuration not stated)	none
C=CCn1c(=O)[nH]c2cc(C(=O)N3CC=C(c4ccccc4)CC3)ccc2c1=O	none
O=[N+]([O-])c1cccc(-c2ccc(C(=S)N3CCOCC3)o2)c1	hgDAF12 agonist 18.0 | hgDAF12 conf 15.9 | LXR ag 2 inactive
Cc1c(C)n(Cc2ccc(-c3ccccc3C(=O)O)cc2)c2ccc(C(=O)N[C@@H](C)c3ccc(Br)cc3)cc12	none (no result: FXN GAA850 act, DAX1 inh-1)
CCOC(=O)c1csc(NC(=O)C2CCCN(S(=O)(=O)c3cccs3)C2)n1 (configuration not stated)	none (no result: FXN GAA850 act, DAX1 inh-1)
Clc1ccc(-c2ccc(/C=N/Nc3nncc(-c4ccccc4)n3)o2)cc1	none
Brc1ccccc1Cn1nnc(-c2ccc(N3CCOCC3)cc2)n1	none (no result: FXN GAA850 act, DAX1 inh-1)
Nn1c(SCC(=O)N2CCOCC2)nnc1-c1cc(-c2ccc(F)cc2)n[nH]1	none (no result: FXN GAA850 act, DAX1 inh-1)
Cc1nnc(SCC(=O)NC2CCCCC2)n1N	none
C/C(=N\NC(=O)c1nn(C)c(C)c1Br)c1ccc(NC(=O)c2ccc(C)s2)cc1	hgDAF12 agonist 17 | hgDAF12 conf inactive | LXR ag 2 inactive
Clc1ccccc1Nc1nc(-c2cccnc2)cs1	DAX1 inh-1 9.5, hgDAF12 agonist 34, ssDAF12 agonist 1.1, hcDAF-12 act 11, DAX1 inh-2 3.7 | LXR ag inactive | hcDAF12 ag 7.3 | hgDAF12 conf 24 | LXR ag 2 inactive
CC1CCC2(CCC(=O)N2CCCO)CC1 (configuration not stated)	none (no result: FXN GAA850 act, DAX1 inh-1)
COc1ccc(-c2nnc(SCC(=O)NN=C(C)c3cccc4ccccc34)n2-c2ccccc2)cc1	none (no result: FXN GAA850 act, DAX1 inh-1)
O=C(Nc1ncccc1O)c1ccc(S(=O)(=O)NCc2ccco2)cc1	hgDAF12 agonist 21.3, DAX1 inh-2 4.3 | hgDAF12 conf 20.2 | LXR ag 2 inactive
Cc1cc2nc(-c3cccnc3SCC(=O)NCc3ccco3)[nH]c2cc1C	hgDAF12 agonist 13.9, ssDAF12 agonist 1.3, hcDAF-12 act 11.2 | LXR ag inactive | hcDAF12 ag 9.1 | hgDAF12 conf 25.1 | LXR ag 2 inactive
O=C(Nc1ccccc1C(=O)N/N=C/c1ccncc1)c1ccccc1	hgDAF12 agonist 14 | hgDAF12 conf 12 | LXR ag 2 inactive

Compound activity: PubChem, The Scripps Research Institute Molecular Screening Center
